An excerpt weighted towards active compounds, which were near 3.8% of everything screened.
TGFb inhibitor: blocks TGF-b signaling; HepG2 CAGA-GFP TGF-b/SMAD3 reporter, GFP fluorescence, 18 h; TGF-beta stimulated, 500 pg/mL final; Potency, µM (doses to about 46.1 µM), for the others: at the top dose activity, negative = inhibition, usual class: inhibitors; 410,000 tested, 1.2% active; further: on the % scale 0 is the no-effect control and ±100 the full control effect; nearly all actives have a fitted effect of over 65% in size
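Read-out: total well GFP (ex488/em500-530) summed from mean per-cell fluorescence. Cells: HEPG2 CAGA-GFP, 1% FBS DMEM, 18 h at 37 degrees C with 500 pg/mL final TGF-beta. Unstimulated wells served as the full-inhibition control; stimulated DMSO wells = 0%.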
HepG2 viability: kills HepG2 cells in TGF-b inhibitor counter-screen | 410,000 tested, 0.76% active | AID 588856 | Potency, µM (doses to about 46.1 µM), for the others: at the top dose activity change, negative = cytotoxicity, hits mostly cytotoxic | HepG2 CAGA-GFP viability, ATP luminescence, 18 h
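HepG2 CAGA-GFP cells (1000/well, DMEM with 1% FBS) received compound, then TGF-beta at 500 pg/mL final, and were incubated 18 hours at 37 degrees C. Viability was read by CellTiter-Glo luminescence. Media-only wells were set as complete cell-killing and DMSO as no toxicity.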
ATXN2 expr inh: ATXN2 expression inhibition; AID 1745845; Potency, µM (series often up to 57 µM), without a hit: at the top dose activity change, negative = inhibition, usual class: inhibitors; 360,000 tested, 0.72% active; HEK-293 ATXN2-luciferase reporter, luminescence, 24 h; further: on the % scale 0 is the no-effect control and ±100 the full control effect; nearly all actives have a fitted effect of over 55% in size
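qHTS (up to 57 uM final) was run with 24 h compound exposure of reporter cells at 37 °C. Each well was multiplexed: SteadyGlo luminescence measured ATXN2-luciferase expression after a fluorogenic Gly-Phe-AFC viability readout (25 uM final).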
S2 tox: reduces viability in counter-screen for ATXN expression inhibitors; 400,000 tested, 0.49% active; Potency, µM (titrated, usually from 56.7 µM), usual class: cytotoxic; AID 651635; S2 cells (HEK-293 line with an ATXN2-luciferase reporter) viability, CellTiter-Fluor protease fluorescence, 24 h; further: nearly all actives have a fitted effect of over 40% in size
A549 tox: kills or reduces viability of A549 cells in Nrf2 counter-screen | AID 504648 | 390,000 tested, 0.16% active | A549 ARE-Fluc cells, CellTiter-Fluor viability, 18-24 h | Potency, µM (titrated, usually from 46 µM), without a hit: top-dose activity change, negative = cytotoxicity, hits mostly inhibitors; further: on the % scale 0 is the no-effect control and ±100 the full control effect
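A549 ARE_Fluc cells in 5% FBS OPTI-MEM were exposed to compounds in concentration-response for 18-24 h at 37 deg C. Viability was read by CellTiter-Fluor fluorescence (Ex 405/Em 525) after 30 min, before the luciferase read.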
Nrf2 inh: Nrf2 pathway inhibition; A549 ARE-Fluc reporter, luciferase luminescence, 18-24 h; Potency, µM (doses to about 46 µM), for the others: at the highest dose activity change, negative = inhibition, hits mostly inhibitors; 360,000 tested, 2.1% active; AID 504444; further: on the % scale 0 is the no-effect control and ±100 the full control effect; nearly all actives have a fitted effect of over 60% in size
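In this cell-based qHTS, ARE-driven firefly luciferase in A549 cells reports Nrf2 activity; the luminescent signal after BugLite lysis is the measured value, with a prior CellTiter-Fluor read for cell health.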
An asterisk follows results filed as active; i = inactive; ? = inconclusive; / = no result given. The call rests on the fitted dose curve; in most records, active means well fitted curve in the direction sought with a large enough effect; inconclusive means small, poorly fitted or top-dose-only effect, or another doubt; inactive means no such curve, though single readings can be large; an effect the other way counts as inactive or inconclusive. Potency means the concentration at half of the fitted maximal effect.

SMILES	TGFb inhibitor	HepG2 viability	ATXN2 expr inh	S2 tox	A549 tox	Nrf2 inh
Cc1nc2c(Br)cc(Br)cc2c(=O)n1-c1ccccc1NC1OCC(O)C(O)C1O (stereo not drawn)	6%	1.6µM*	?	i	-4%	?
COc1cc(C(O)c2nc(-c3cccc(C(F)(F)F)c3)cs2)ccc1F (stereo not drawn)	13µM*	11µM*	-27%	i	/	/
Cc1ccc(Cn2ccc(NC(=O)c3cc(-c4cccc(Cl)c4)on3)n2)cc1	-7%	-8%	-20%	?	?	21µM*
COc1ccc(-c2n[nH]c(C)c2-c2ccc(Cl)cc2)c(O)c1	?	-83%	-36%	i	-5%	-33%
O=c1cc(CN2CCN(c3ccccc3)CC2)nc2scc(-c3ccccc3)n12	0%	9%	2%	i	-6%	15µM*
CCOCN(C(=O)Cn1cnc2cc(C)c(C)cc21)c1c(C)cccc1CC	-29%	-20%	-19%	28µM*	-11%	2%
Cc1ccc(C(=O)Nc2ncc([N+](=O)[O-])s2)cc1	?	-70%	2.8µM*	?	-27%	?
COc1cc(/C=C2\N=C(C)OC2=O)cc(OC)c1OC	4%	-5%	-7%	i	-4%	1%
Cc1nc2sccn2c(=O)c1S(=O)(=O)Nc1cc(C(F)(F)F)ccc1Cl	29%	-11%	/	/	3%	-2%
Cc1ccc(-c2csc(C(O)c3cccc(Cl)c3)n2)cc1C (stereo not drawn)	13µM*	-54%	-1%	i	/	/
O=C(CCOc1ccccc1)N(Cc1cccnc1)c1nc2c(F)cccc2s1	16µM*	-99%	/	/	6%	/
Cc1ncc([N+](=O)[O-])n1CC(=O)Nc1cc(Cl)ccc1Cl	15%	2%	-9%	i	1%	-3%
CC(C)C(c1nnnn1Cc1cccs1)N1CCN(C(=O)c2ccco2)CC1 (stereo not drawn)	-1%	0%	7%	i	-1%	4%
Cc1nc(-c2cccc(F)c2)sc1CCNC(=O)C(=O)Nc1ccc2c(c1)OCO2	-2%	-20%	-4%	i	13%	/
Cc1cccc2c(=O)cc(CSc3ccccc3NC(=O)c3cccc(Br)c3)[nH]c12	-18%	-6%	-7%	18µM*	-14%	/
N#CC(C#N)=C1C=CC=CN1/C(=C\c1ccco1)C(=O)c1ccccc1	2.2µM*	4µM*	?	?	-21%	-5%
CN(CC(=O)Nc1ccccc1Cl)C(=O)c1ccc(Cl)c(S(=O)(=O)N2CCCCCC2)c1	-7%	-25%	-19%	i	-11%	?
CCc1nc2ccc(C(=O)Nc3cccc(NS(C)(=O)=O)c3)cn2c1N(CC)Cc1cccc(Br)c1	?	-73%	28µM*	?	/	/
COc1ccc(C(=O)N2CCN(c3ccc(C)cc3)CC2)cc1OC	-7%	-47%	-24%	i	-3%	-19%
CC[C@]1(c2ccccc2OC)ON(c2ccccc2C(F)(F)F)C1=O	10µM*	16µM*	?	/	-5%	3%
Cc1ccc(S(=O)(=O)N2CCC(=O)N(CCOCc3ccc(C(F)(F)F)cc3)CC2)cc1	11µM*	-23%	?	?	-6%	?
CC(NC(=O)/C=C/c1ccco1)c1nc2ccccc2n1Cc1ccccc1F (stereo not drawn)	-6%	-24%	-2%	i	-1%	-2%
Nc1c(C(=O)NCCc2ccccc2)nnn1CC(=O)Nc1ccc(Cl)cc1	-2%	0%	/	/	-11%	?
O=C(NC1CCCCC1)c1n[nH]c2c1CCCCC2	16%	-49%	10µM*	i	3%	?
CCCN(CCC)C(=O)CC(c1ccccc1)c1cc(Br)ccc1O (stereo not drawn)	?	-95%	-34%	i	?	16µM*
COc1ccc2nc3n(c(=O)c2c1)-c1cc2ccccc2cc1C(=O)NC3Cc1ccc(O)cc1 (stereo not drawn)	?	-18%	?	?	/	/

Screening results deposited in PubChem by National Center for Advancing Translational Sciences (NCATS).
